Four compounds from PubChem BioAssay (EPA / NIEHS) can be followed below.

The source made the active and inactive calls. The calls were made as follows: active = hit-call score of the fitted dose curve at least 0.9, where 1 is the maximum; inactive = score below 0.9.

Broadly, the AC50 is the concentration giving half of the maximal activity seen.

Assay [1] in a line: ATG_GLI_CIS: Attagene CIS-FACTORIAL HepG2 Assay for human Zinc Finger Protein GLI1 (AID 2282945). The settings on record: HepG2, Attagene cis-factorial reporter mRNA, GLI element; actives raise or lower the signal. The procedure, abridged: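 Bidirectional curve fits relative to DMSO, using reporter mRNA levels from RT-PCR plus capillary electrophoresis. Cells were HepG2 transiently carrying cis-regulated reporter constructs, harvested 24 h after dosing.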

In assay [2] the target is Bile acid receptor (Homo sapiens) (UniProt Q96RI1). In words: ATG_IR1_CIS: Attagene CIS-FACTORIAL HepG2 Assay for human Nuclear Receptor Subfamily 1 Group H Member 4 (NR1H4), IR1 submotif (AID 2282946). The conditions noted are these: IR1 reporter transcription, actives raise or lower the signal. In short, it runs like this:
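HepG2 cells transiently transfected with multiplexed cis-element reporter units read endogenous transcription factor activity. After 24 h compound exposure, reporter mRNA was quantified by RT-PCR, fluorescent labelling, HpaI digestion and capillary electrophoresis; bidirectional fitting versus DMSO baseline.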

Assay [3] can be described thus: ATG_M_32_CIS: Attagene CIS-FACTORIAL HepG2 Assay for M32 Transcription Factor (Internal Marker) (AID 2282949).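 Also: background control marker of the multiplexed CIS panel rather than a real target.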 The settings on record: HepG2 Attagene cis-factorial M32 reporter, mRNA; actives raise or lower the signal. In short, it runs like this:
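Transient MRTU transfection of HepG2; 24 h compound treatment; TriZol RNA, oligo(dT) RT, reporter PCR, 6-FAM primer extension, HpaI cut, CE. Gain/loss of signal vs DMSO.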

A short description of assay [4]: ATG_M_06_CIS: Attagene CIS-FACTORIAL HepG2 Assay for M06 Transcription Factor (Internal Marker) (AID 2282950). The settings on record: HepG2 Attagene CIS-FACTORIAL M06 internal marker reporter; actives raise or lower the signal. In short, it runs like this:
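Cells (HepG2, transiently carrying cis-driven reporter units) receive chemical for 24 h before RNA isolation. Reporter cDNA is PCR-amplified, FAM-labelled by primer extension, HpaI-digested and sized on a capillary analyser.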

The target in assay [5] is Hypoxia-inducible factor 1-alpha (Homo sapiens) (UniProt Q16665). In words: ATG_HIF1a_CIS: Attagene CIS-FACTORIAL HepG2 Assay for human Hypoxia Inducible Factor 1 (HIF1A) (AID 2282951). The settings on record: HepG2 Attagene cis-factorial HIF1a reporter transcription; actives raise or lower the signal. The procedure, abridged: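 HepG2 cells transiently transfected with multiplexed cis-promoter reporter units; reporter mRNA read 24 h after dosing by RT-PCR, 6-FAM primer-extension labelling, HpaI digestion and capillary electrophoresis. Bidirectional fit versus DMSO baseline.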
Hypoxia-inducible factor 1-alpha (Homo sapiens), sequence (Q16665 whole entry, looked up): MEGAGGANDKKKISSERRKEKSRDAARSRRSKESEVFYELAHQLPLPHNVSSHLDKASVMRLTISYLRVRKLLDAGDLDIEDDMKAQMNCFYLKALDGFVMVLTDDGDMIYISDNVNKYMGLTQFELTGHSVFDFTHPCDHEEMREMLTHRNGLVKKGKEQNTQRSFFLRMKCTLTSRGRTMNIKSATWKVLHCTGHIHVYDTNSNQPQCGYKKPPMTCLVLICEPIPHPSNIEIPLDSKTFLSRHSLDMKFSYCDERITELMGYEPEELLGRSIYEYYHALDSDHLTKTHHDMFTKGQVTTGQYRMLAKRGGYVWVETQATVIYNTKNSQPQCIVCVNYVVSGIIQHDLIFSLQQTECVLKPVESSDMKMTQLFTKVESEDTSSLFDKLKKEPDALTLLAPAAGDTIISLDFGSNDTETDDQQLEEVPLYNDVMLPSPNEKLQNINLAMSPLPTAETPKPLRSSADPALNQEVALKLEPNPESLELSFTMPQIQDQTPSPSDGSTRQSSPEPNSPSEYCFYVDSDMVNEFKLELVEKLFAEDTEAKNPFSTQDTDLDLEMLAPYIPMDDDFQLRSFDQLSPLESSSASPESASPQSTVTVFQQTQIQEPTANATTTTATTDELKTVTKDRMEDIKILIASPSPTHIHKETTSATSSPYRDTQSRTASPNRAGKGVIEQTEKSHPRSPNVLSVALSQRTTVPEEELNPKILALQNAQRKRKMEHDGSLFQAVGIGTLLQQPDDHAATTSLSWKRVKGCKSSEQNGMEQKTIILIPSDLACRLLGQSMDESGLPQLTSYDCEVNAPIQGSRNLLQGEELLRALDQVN

The target in assay [6] is Hepatocyte nuclear factor 6 (Homo sapiens) (UniProt Q9UBC0). In words: ATG_HNF6_CIS: Attagene CIS-FACTORIAL HepG2 Assay for human Hepatocyte Nuclear Factor 6 (HNF6) (AID 2282952). The conditions noted are these: HepG2 Attagene cis-factorial HNF6 reporter transcription; actives raise or lower the signal. In short, it runs like this: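 Readout: fluorescent reporter-transcript fragments resolved by capillary electrophoresis after RT-PCR, reflecting endogenous factor activity in transfected HepG2. Exposure 24 h. Gain or loss of signal fitted bidirectionally against DMSO.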
Hepatocyte nuclear factor 6 (Homo sapiens), sequence (Q9UBC0 whole entry, looked up, the tested form may be a part): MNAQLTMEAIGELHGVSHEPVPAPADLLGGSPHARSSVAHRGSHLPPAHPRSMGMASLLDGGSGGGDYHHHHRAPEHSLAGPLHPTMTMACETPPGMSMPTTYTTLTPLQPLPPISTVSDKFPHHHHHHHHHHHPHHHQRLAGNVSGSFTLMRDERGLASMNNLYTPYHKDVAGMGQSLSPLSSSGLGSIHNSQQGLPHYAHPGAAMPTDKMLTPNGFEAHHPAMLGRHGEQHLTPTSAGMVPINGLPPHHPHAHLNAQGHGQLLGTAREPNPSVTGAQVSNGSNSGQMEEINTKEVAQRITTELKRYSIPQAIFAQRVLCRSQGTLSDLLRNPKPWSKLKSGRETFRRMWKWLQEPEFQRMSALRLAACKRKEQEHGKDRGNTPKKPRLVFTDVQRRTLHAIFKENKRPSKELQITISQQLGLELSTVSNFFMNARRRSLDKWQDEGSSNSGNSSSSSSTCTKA

Assay [7] addresses Heat shock factor protein 1 (Homo sapiens) (UniProt Q00613). The assay is described as follows: ATG_HSE_CIS: Attagene CIS-FACTORIAL HepG2 Assay for human Heat Shock Transcription Factor 1 (HSE) (AID 2282953). The conditions noted are these: HepG2 HSE cis-reporter, Attagene RNA transcription; actives raise or lower the signal. In short, it runs like this:
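Liver-derived HepG2 cells carry transiently introduced multiple reporter units governed by cis promoters. Reporter RNA measured 24 h post-dose through reverse transcription, PCR amplification, fluorescent labelling and capillary electrophoresis, normalised to DMSO.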

A short description of assay [8]: ATG_MRE_CIS: Attagene CIS-FACTORIAL HepG2 Assay for human Metal Responsive Element (MRE) (AID 2282954). The conditions noted are these: HepG2 MRE cis-reporter transcription, Attagene multiplex; actives raise or lower the signal. In short, it runs like this: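 Multiplexed cis-reporter assay in human HepG2 liver cells, 24 h incubation with test chemical. Reporter transcripts measured by RT-PCR and capillary electrophoresis; values from bidirectional curve fitting versus DMSO.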

A short description of assay [9]: ATG_PXRE_CIS: Attagene CIS-FACTORIAL HepG2 Assay for human Pregnane X Receptor Element (PXRE) (AID 2282957). The conditions noted are these: HepG2 Attagene CIS-FACTORIAL PXRE reporter, mRNA; actives raise or lower the signal. The procedure, abridged:
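Read-out: fluorescence of reporter-specific RT-PCR products resolved by capillary electrophoresis, fitted bidirectionally relative to DMSO. Human HepG2 liver cells carried transfected cis-promoter reporter units and were exposed to chemicals for 24 h.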

Assay [10] in a line: ATG_PPRE_CIS: Attagene CIS-FACTORIAL HepG2 Assay for human Peroxisome Proliferator-activated Response Element (PPRE) (AID 2282958). The settings on record: HepG2 PPRE cis-element reporter, Attagene transcription factor profiling; actives raise or lower the signal. The procedure, abridged:
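HepG2 cells transiently transfected with multiplexed cis-element reporter units measure endogenous transcription factor activity. After 24 h compound exposure, reporter mRNA is quantified by RT-PCR, 6-FAM labeling, HpaI digestion and capillary electrophoresis; bidirectional fits are made against DMSO baseline.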

A short description of assay [11]: ATG_RORE_CIS: Attagene CIS-FACTORIAL HepG2 Assay for human RAR-related Orphan Receptor Element (RORE) (AID 2282959). The conditions noted are these: HepG2 Attagene cis-factorial RORE reporter, mRNA; actives raise or lower the signal. The procedure, abridged:
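HepG2 cells transiently transfected with multiple cis-element reporter transcription units, exposed to chemical for 24 h. Reporter mRNA quantified by RT-PCR, 6-FAM primer-extension labeling, HpaI digestion and capillary electrophoresis; bidirectional fit versus DMSO baseline.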

Assay [12] is described as follows: ATG_Sox_CIS: Attagene CIS-FACTORIAL HepG2 Assay for human SRY-box transcription factor (SOX) (AID 2282960). The settings on record: HepG2 Attagene cis-factorial SOX reporter, mRNA; actives raise or lower the signal. The procedure, abridged:
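HepG2 cells transiently transfected with cis-element-driven multiple reporter transcription units, dosed 24 h; reporter mRNA measured by RT-PCR, FAM labelling, HpaI digestion and capillary electrophoresis. Bidirectional fit versus DMSO baseline.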

The target of assay [13] is Transcription factor Sp1 (Homo sapiens) (UniProt P08047). In words: ATG_Sp1_CIS: Attagene CIS-FACTORIAL HepG2 Assay for human Specificity Protein 1 (Sp1) (AID 2282961). The conditions noted are these: HepG2 Sp1 cis-reporter transcription, actives raise or lower the signal. The procedure, abridged: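 HepG2 cells transiently transfected with multiple reporter transcription units driven by cis-regulatory elements; Sp1-responsive reporter mRNA measured 24 h after dosing by RT-PCR and capillary electrophoresis fluorescence, fitted bidirectionally against DMSO baseline.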
Transcription factor Sp1 (Homo sapiens), sequence (P08047 whole entry, looked up): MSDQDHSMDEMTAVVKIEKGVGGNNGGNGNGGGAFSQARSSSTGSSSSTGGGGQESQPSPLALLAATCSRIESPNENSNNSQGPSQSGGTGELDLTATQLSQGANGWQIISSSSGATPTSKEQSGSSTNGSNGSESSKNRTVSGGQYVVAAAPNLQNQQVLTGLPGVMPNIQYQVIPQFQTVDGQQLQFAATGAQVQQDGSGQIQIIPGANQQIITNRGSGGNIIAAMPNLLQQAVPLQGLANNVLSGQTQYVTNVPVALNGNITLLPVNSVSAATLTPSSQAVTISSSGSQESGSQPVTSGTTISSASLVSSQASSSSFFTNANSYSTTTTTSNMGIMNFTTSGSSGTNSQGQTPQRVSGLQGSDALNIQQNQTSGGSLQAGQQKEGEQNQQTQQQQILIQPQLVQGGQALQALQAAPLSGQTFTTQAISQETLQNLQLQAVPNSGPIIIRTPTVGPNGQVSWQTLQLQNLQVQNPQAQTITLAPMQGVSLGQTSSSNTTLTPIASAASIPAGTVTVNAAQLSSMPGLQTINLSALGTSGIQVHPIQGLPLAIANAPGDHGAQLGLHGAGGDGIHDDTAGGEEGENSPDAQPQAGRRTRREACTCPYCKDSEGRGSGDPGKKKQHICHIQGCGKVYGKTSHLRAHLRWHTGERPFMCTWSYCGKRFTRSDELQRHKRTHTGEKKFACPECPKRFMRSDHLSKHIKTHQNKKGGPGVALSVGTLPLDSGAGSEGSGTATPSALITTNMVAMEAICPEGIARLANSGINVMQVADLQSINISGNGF

Assay [14] can be described thus: ATG_SREBP_CIS: Attagene CIS-FACTORIAL HepG2 Assay for human Sterol Regulatory Element Binding (SREBP) (AID 2282962). The conditions noted are these: HepG2 Attagene cis-factorial SREBP reporter, mRNA; actives raise or lower the signal. The procedure, abridged:
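Values derive from bidirectional curve fitting with DMSO as baseline. The underlying measurement is reporter mRNA from cis-element-regulated units in transiently transfected HepG2, quantified by RT-PCR and capillary electrophoresis after 24 h exposure.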

Assay [15] has as its target Signal transducer and activator of transcription 3 (Homo sapiens) (UniProt P40763). In words: ATG_STAT3_CIS: Attagene CIS-FACTORIAL HepG2 Assay for human Signal Transducer and Activator of Transcription 3 (STAT3) (AID 2282963). The settings on record: HepG2, Attagene cis-factorial STAT3 reporter transcription; actives raise or lower the signal. In short, it runs like this: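 Cis-factorial format: endogenous transcription factors in HepG2 drive transfected reporter units. After 24 h treatment, reporter RNA was reverse-transcribed, amplified, FAM-labelled and HpaI-digested before CE analysis; activity scored in both directions against DMSO.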

A short description of assay [16]: ATG_TA_CIS: Attagene CIS-FACTORIAL HepG2 Assay for human TA Basal Promoter (AID 2282964). The settings on record: HepG2 Attagene CIS-factorial TA basal promoter reporter; actives raise or lower the signal. The procedure, abridged: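 Background internal-marker endpoint from a 52-component HepG2 cis-reporter panel. Cells treated 24 h; reporter transcripts quantified via RT-PCR and CE fluorescence against DMSO baseline.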

The nature of assay [17]: ATG_GRE_CIS: Attagene CIS-FACTORIAL HepG2 Assay for human Glucocorticoid Response Elements (GRE) (AID 2282947). The settings on record: HepG2 GRE cis-reporter, Attagene multiplex mRNA; actives raise or lower the signal. The procedure, abridged: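 Multiplexed cis-reporter mRNA induction, HepG2, 24 h post-dose. RT-PCR, FAM-labelled, HpaI-digested amplicons by CE. Bidirectional fit vs DMSO.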

Assay [18] is described as follows: ATG_ISRE_CIS: Attagene CIS-FACTORIAL HepG2 Assay for human Interferon Regulatory Factor 1 (IRF1) binding to an Interferon-Stimulated Response Element (ISRE) (AID 2282948). The settings on record: HepG2 ISRE cis-reporter (Attagene), mRNA transcription readout; actives raise or lower the signal. In short, it runs like this:
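Signal reflects induction or loss of ISRE-linked reporter mRNA in transiently transfected HepG2 cells after a 24 h treatment, detected by fluorescent RT-PCR fragments on capillary electrophoresis and normalised to DMSO.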

Assay [19] in a line: ATG_PBREM_CIS: Attagene CIS-FACTORIAL HepG2 Assay for human Phenobarbital-responsive Enhancer Module (PBREM) (AID 2282955). The settings on record: HepG2 PBREM cis-reporter, Attagene multiplexed transcription; actives raise or lower the signal. In short, it runs like this:
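HepG2 cells transiently transfected with multiple cis-regulated reporter transcription units; endogenous factor activity at the PBREM element measured as reporter mRNA 24 h after dosing, via RT-PCR and capillary electrophoresis of fluorescent fragments; bidirectional fitting versus DMSO.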

Assay [20] has as its target Paired box protein Pax-6 (Homo sapiens) (UniProt P26367). The assay is described as follows: ATG_Pax6_CIS: Attagene CIS-FACTORIAL HepG2 Assay for human Paired Box 6 (PAX6) (AID 2282956). The conditions noted are these: HepG2 CIS-FACTORIAL PAX6 reporter transcription, RNA readout; actives raise or lower the signal. In short, it runs like this:
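Values derive from bidirectional curve fitting of reporter mRNA signal relative to DMSO. HepG2 cells bearing transfected cis-regulated MRTUs were exposed for 24 h; transcripts were read by RT-PCR and capillary electrophoresis.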

Heat shock factor protein 1 (Homo sapiens), sequence (Q00613 whole entry, looked up): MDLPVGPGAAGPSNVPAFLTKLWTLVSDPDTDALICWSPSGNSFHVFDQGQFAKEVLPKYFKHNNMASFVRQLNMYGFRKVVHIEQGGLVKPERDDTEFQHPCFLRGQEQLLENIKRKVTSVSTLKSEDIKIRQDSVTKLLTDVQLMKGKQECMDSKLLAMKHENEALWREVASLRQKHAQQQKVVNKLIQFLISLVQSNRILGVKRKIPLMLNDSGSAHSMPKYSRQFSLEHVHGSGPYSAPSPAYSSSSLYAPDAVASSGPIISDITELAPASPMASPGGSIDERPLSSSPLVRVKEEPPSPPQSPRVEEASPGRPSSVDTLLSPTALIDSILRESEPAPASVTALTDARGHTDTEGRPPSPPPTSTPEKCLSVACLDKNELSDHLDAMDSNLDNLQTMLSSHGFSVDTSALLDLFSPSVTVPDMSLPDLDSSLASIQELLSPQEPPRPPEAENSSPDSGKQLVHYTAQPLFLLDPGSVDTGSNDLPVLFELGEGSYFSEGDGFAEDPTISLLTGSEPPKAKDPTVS
Paired box protein Pax-6 (Homo sapiens), sequence (P26367 whole entry, looked up): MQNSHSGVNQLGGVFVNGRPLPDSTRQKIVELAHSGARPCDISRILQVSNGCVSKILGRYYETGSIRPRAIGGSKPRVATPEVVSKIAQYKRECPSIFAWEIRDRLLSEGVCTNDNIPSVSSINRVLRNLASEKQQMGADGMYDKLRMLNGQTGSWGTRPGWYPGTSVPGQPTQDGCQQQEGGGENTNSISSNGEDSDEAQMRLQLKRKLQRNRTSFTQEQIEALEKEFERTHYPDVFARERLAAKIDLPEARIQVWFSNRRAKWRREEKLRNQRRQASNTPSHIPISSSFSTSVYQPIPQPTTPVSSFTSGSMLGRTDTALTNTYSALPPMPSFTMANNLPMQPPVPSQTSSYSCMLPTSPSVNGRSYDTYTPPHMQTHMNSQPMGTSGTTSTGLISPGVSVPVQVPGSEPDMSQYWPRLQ
Signal transducer and activator of transcription 3 (Homo sapiens), sequence (P40763 whole entry, looked up): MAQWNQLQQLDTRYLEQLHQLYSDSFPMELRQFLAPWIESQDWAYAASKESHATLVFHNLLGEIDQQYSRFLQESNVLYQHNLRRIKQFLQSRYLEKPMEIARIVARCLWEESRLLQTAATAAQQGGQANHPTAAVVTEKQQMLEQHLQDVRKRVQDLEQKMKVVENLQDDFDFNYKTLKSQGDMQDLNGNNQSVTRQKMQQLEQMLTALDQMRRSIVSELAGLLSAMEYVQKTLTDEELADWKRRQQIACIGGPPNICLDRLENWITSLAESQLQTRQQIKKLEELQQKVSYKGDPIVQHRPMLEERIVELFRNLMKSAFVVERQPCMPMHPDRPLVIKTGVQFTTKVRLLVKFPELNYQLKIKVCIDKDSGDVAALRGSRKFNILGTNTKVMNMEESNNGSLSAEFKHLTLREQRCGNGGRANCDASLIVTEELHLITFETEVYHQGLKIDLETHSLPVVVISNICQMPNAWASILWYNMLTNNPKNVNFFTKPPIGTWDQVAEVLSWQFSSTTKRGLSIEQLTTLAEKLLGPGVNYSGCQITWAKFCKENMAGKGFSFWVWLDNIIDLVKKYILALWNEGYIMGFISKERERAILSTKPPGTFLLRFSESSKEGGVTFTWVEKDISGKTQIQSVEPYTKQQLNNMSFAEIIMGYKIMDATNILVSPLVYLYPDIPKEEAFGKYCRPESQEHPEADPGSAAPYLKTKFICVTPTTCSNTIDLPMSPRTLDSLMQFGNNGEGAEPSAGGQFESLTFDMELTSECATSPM
Bile acid receptor (Homo sapiens), sequence (Q96RI1 whole entry, looked up): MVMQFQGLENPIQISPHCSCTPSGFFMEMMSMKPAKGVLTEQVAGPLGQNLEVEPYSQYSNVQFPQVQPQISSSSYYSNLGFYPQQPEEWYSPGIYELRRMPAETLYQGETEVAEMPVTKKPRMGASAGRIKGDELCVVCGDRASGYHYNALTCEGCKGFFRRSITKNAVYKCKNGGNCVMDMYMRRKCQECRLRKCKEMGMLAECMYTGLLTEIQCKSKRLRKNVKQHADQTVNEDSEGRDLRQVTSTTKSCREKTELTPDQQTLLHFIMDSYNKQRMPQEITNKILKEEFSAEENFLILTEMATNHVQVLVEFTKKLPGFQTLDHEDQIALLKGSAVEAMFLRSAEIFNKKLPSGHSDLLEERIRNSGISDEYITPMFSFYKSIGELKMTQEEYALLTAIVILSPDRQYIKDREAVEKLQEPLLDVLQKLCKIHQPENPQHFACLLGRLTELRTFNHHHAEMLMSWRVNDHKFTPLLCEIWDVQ

In the case of `CC(=O)C1=C(C)[C@@H]2C[C@@]3(C1)[C@H](C)CC[C@H]3C2(C)C`, the AC50 was 166 µM (active) in assay [1]; 148 µM (active) in [3]; 75.3 µM (active) in assay [4]; 131 µM (active) in assay [5]; 186 µM (active) in [6]; 24.5 µM (active) in [7]. Moreover, the AC50 in assay [8] was 146 µM (active); in [9], 1.91 µM (active); in [13] it was 50.5 µM (active); in assay [14], 71.8 µM (active); in assay [15], 150 µM (active); in [16], 159 µM (active). Besides, the call in [2], in [10], in assay [11] and in assay [12] was inactive.

For `c1coc(CNc2ncnc3nc[nH]c23)c1`, the compound was called inactive in assay [1], in [17], in assay [18], in assay [3], in assay [4] and in assay [5]. Besides, the outcome in [6], in [7], in assay [8], in assay [19], in assay [20] and in [10] was inactive. Besides, the result in assay [11], in assay [12], in assay [13], in assay [14], in assay [15] and in assay [16] was inactive. In addition, in [9], the AC50 was 44 µM (active).

In the case of `CCc1cccc(O)c1`, the outcome in assay [1], in assay [2], in assay [3], in [4], in [5] and in assay [7] was inactive. Moreover, the call in assay [8], in [19], in [20], in [10], in assay [11] and in [12] was inactive. Also, the compound was called inactive in assay [13], in assay [14], in assay [15] and in [16]. Besides, in [9], the AC50 was 28.1 µM (active).

`CC(C)N(c1ccccc1)C(C)C`: the outcome in assay [1], in assay [17], in assay [18], in assay [3], in assay [4] and in assay [5] was inactive. The compound was called inactive in assay [6], in assay [7], in assay [8], in assay [19], in [20] and in [9]. Moreover, the compound was called inactive in assay [11], in assay [12], in assay [13], in [14], in [15] and in assay [16].
